Screening results as filed in PubChem BioAssay.
In the library only some 1.3% were active in any assay of this set; here they are far more common.
SARS 3CLpro inh: SARS-CoV 3CLpro protease inhibition. recombinant SARS-CoV 3CLpro, quenched FRET peptide cleavage. inhibition, % at 6 µM. 0.14% of 290,000 active; in the data active = inhibition above about 12%
PrP 5UTR inh: suppresses PrP 5' UTR mRNA reporter expression | AID 488862 | 0.35% of 340,000 active | cell-based PrP 5' UTR mRNA reporter, plate reader | inhibition, % (concentration not given with the values); in the data active = inhibition above about 52%; note: 0 = median of the neutral control wells
PrPC surface inh: cell surface PrPC inhibition, primary TR-FRET screen | P04156 | inhibition, % at 13.8 µM | TR-FRET read-out | AID 720596 | 0.43% of 370,000 active; in the data active = inhibition above about 24%; note: 0% = median of the test wells and 100% = reference compound wells
CCHFV vOTU inh: CCHFV vOTU protease inhibition. Pep-AMC fluorescence. inhibition, % at 11.5 µM. 0.55% of 370,000 active. AID 651958; in the data active = inhibition above about 30%; note: 0% = vehicle wells with enzyme and 100% = no enzyme wells
PrPC confirm: cell surface PrPC inhibition, TR-FRET confirmation | shares compounds with PrPC surface inh | cell surface PrPC level | inhibition, % at 13.8 µM | 65% of 1,500 active | AID 743200; in the data active = inhibition above about 25%
LD9 cytotox: LD9 cell cytotoxicity, PrPc inhibitor counter-screen | shares compounds with PrPC surface inh | LD9 cells cytotoxicity, luminescence viability | inhibition, % at 13.8 µM | 29% of 1,500 active | AID 743201; in the data active = inhibition above about 9.5%
Starred values were filed as active, the others as inactive; x = not tested or not shown.

SMILES	SARS 3CLpro inh	PrP 5UTR inh	PrPC surface inh	CCHFV vOTU inh	PrPC confirm	LD9 cytotox
O=C(NC1CCCC1)C(c1ccncc1)N(Cc1ccccc1)C(=O)c1ccc(-c2ccccc2)[nH]1 (stereo unspecified)	7.1	-13.2	26.4*	9.2	18.0	-9.4
Cn1cccc1/C=N\NC(=O)Cc1ccc(Br)c2ccccc12	4.0	6.5	30.5*	-6.2	35.5*	-0.4
Cc1nc(Nc2nc(CSc3nc4ccccc4[nH]3)cc(=O)[nH]2)nc2ccccc12	1.5	3.5	33.8*	5.7	45.6*	20.4*
CC(C)Oc1ccc(C(=O)/C=C2/C(=O)Nc3ccccc32)cc1	1.2	-13.7	34.3*	-5.2	8.8	-10.7
Cc1c(C(N)=O)c(N)c(C(=O)c2ccccc2)n1-c1ccccc1	-1.1	-28.7	-2.4	2.5	x	x
S=c1nc[nH]c2c1cnn2-c1ccccc1	1.5	-12.2	36.3*	0.6	43.2*	-1.4
CC(=O)Oc1ccc(-c2ccc(C(=O)Nc3cccc(S(=O)(=O)N4CCOCC4)c3)cc2)cc1	3.1	-18.1	24.9*	-20.9	23.3	5.1
Cc1ccc2nc3c(c(Nc4cccc(O)c4)c2c1)CCC3	-2.3	-18.1	24.7*	7.7	16.0	15.8*
Cc1ccc(Cc2c(-c3ccco3)nc3c(C)cc(Br)cn23)cc1	x	x	36.7*	10.9	55.5*	-1.7
Cc1cc2cc(CNC(=O)c3ccc(S(=O)(=O)N4CCCCC4)cc3)ccc2n1C	-3.1	-3.2	39.3*	12.9	21.0	-7.7
Cc1ccc(NC(=O)c2cc3ccccc3o2)cc1S(=O)(=O)N(C)C	1.4	-97.7	-0.2	-1.8	x	x
COc1ccccc1C(CC(=O)Nc1ccccc1C)c1ccc(OC(C)C)cc1 (stereo unspecified)	0.0	-14.9	6.2	9.9	x	x
CCOC(=O)c1sc(NC(=O)Nc2ccccc2Cl)cc1C	1.7	-47.8	14.2	18.6	x	x
CNC(=O)c1cc(Cl)c(OC)c(OC)c1	1.0	-18.1	-5.6	-5.6	x	x
COc1ccc(C(NC(=O)CC(C)C)c2c(O)ccc3ccccc23)cc1 (stereo unspecified)	6.8	6.1	2.4	-5.2	x	x
O=C(Nc1ccc(Cn2cccn2)cc1)c1ccc(COc2cccc(Br)c2)cc1	2.1	-60.7	28.2*	13.4	25.6*	2.4
N#CCCSc1ncnc2c1oc1ccccc12	2.1	-14.0	55.2*	6.8	46.9*	-5.3
O=C(NNc1ccccc1[N+](=O)[O-])Nc1cccc(Cl)c1	5.3	-25.1	-15.3	-3.8	x	x
O=C(Nc1nc(NC(=O)c2ccco2)n(-c2ccccc2)n1)c1ccccc1	-2.1	18.9	20.5	6.8	x	x
N#Cc1c(N2CCSCC2)nsc1-c1ccccc1Cl	7.7	-19.9	26.7*	19.2	22.8	-6.9
Cc1cc(C)n2c(-c3ccccc3Cl)nnc2n1	-3.0	-16.2	25.0*	-22.0	5.0	1.5
NC(N)=N/N=C/c1cn(-c2ccccc2)nc1-c1cccs1	-4.5	-8.4	27.0*	18.6	3.0	59.6*
COc1ccc(Oc2ncc(CN3CCN(c4ccccc4)CC3)s2)cc1	0.4	-6.6	-3.1	7.2	x	x
CCC(=O)N1CCc2cc(S(=O)(=O)N(C)c3ccc(OC)cc3OC)ccc21	7.3	-6.8	4.5	-2.8	x	x
COc1cc2cc(Br)cc(Br)c2nc1C	-1.6	-6.1	63.0*	12.9	88.9*	-3.2
SMILES	SARS 3CLpro inh	PrP 5UTR inh	PrPC surface inh	CCHFV vOTU inh	PrPC confirm	LD9 cytotox
COC(=O)CCCCCc1ccc(C(C)=O)s1	-2.5	-11.4	62.5*	5.4	77.0*	-0.3
Cc1cccc(NC(=O)CSc2nnc(-c3ccncc3)n2CC2CCCO2)c1 (stereo unspecified)	2.2	7.9	60.3*	14.1	3.8	-6.9
O=C(NCC1CCCO1)c1ccc2c(=O)n(Cc3cccc(Br)c3)c(=S)[nH]c2c1 (stereo unspecified)	-1.1	-23.4	-4.0	11.3	x	x
CCOC(=O)N(NC(=O)C(O)(c1ccccc1)c1ccccc1)c1ccccc1	-3.8	-39.0	14.1	-1.2	x	x
O=[N+]([O-])c1ccc(S(=O)(=O)NCC(c2ccc3c(c2)OCO3)N2CCOCC2)cc1 (stereo unspecified)	x	x	-23.0	-11.6	x	x
CN(CC(=O)Nc1ccccc1C(F)(F)F)C(=O)c1cc(-c2cccs2)nn1-c1ccccc1	x	-12.5	24.5*	9.5	49.1*	0.4
O=C1CC(NS(=O)(=O)c2ccccc2)CN1c1ccc2c(c1)OCCO2 (stereo unspecified)	x	1.5	7.8	0.5	x	x
CN(C)S(=O)(=O)c1ccc(N2CCCC2)c(C(=O)Nc2nc3ccc(F)cc3s2)c1	4.6	-24.3	11.1	-20.5	x	x
CCOc1cc(/C=C/C(=O)c2ccc(O)cc2)ccc1OCC(=O)N(C)C	2.2	-14.3	-1.1	16.8	x	x
Cc1ccc(OCc2nc3ccccc3n2C(C)C(=O)Nc2c(C)cccc2C)cc1 (stereo unspecified)	x	x	33.0*	25.0	25.5*	-2.8
Cc1ccc(Sc2c(O)c3ccccc3n(C)c2=O)cc1	1.5	-5.4	44.7*	-7.8	59.1*	-10.8
N#Cc1c(-c2ccco2)nc(SCC(=O)Nc2cccc(Cl)c2)[nH]c1=O	8.1	-17.5	77.7*	11.8	112.9*	-4.0
CCN(CC)S(=O)(=O)c1ccc(N2CCOCC2)c(NS(=O)(=O)c2cc(C(C)(C)C)ccc2C)c1	8.3	-21.3	25.4*	15.4	9.6	0.3
CC(C)(C)c1ccc(-c2cn(C[C@H](Cc3ccccc3)n3c(=O)c4ccccc4n3Cc3ccccc3)nn2)cc1	x	x	2.9	-5.7	x	x
O=C(c1ccc(C(F)(F)F)cc1)C1CCCN(Cc2ccncc2)C1 (stereo unspecified)	1.9	-16.2	28.5*	-2.5	23.2	11.5*
CCOc1cc2[nH]c(=S)n(C(C)C)c(=O)c2cc1OCC	-0.6	-24.2	32.7*	4.7	35.8*	-0.7
CCn1ccnc1C(O)c1cccc(OC)c1 (stereo unspecified)	-0.9	-22.6	3.8	-2.0	x	x
COc1ccc(-c2nn(-c3ccccc3)cc2C(=O)N2CCN(C(=O)c3ccco3)CC2)cc1	x	-8.1	-1.5	4.9	x	x
CCCN(CCC)CCCNC(=O)C1c2cc(OC)c(OC)cc2C(=O)N(C)C1c1cccs1 (stereo unspecified)	-2.0	2.6	-2.1	-1.6	x	x
O=C1COc2cc(O)ccc21	x	-6.5	28.0*	5.2	16.0	-1.0
CCOC(=O)n1c(=O)oc2cc(S(=O)(=O)N3CCOCC3)ccc21	-0.7	-26.7	-4.1	-12.3	x	x
COc1cc2c(cc1OC)CN1CCc3cc(OC)c(OC)cc3C1C2 (stereo unspecified)	x	x	-16.2	-3.3	x	x
CCc1c(C)[nH]c2ccc(C)cc2c1=O	-1.5	-16.9	2.2	11.1	x	x
Cc1ccc(C)c(NC(=O)c2cc3ccccc3o2)c1	-0.2	-50.2	6.5	5.2	x	x
CCCCN(C(=O)COC(=O)c1nc2nccc(C)n2n1)C1CCS(=O)(=O)C1 (stereo unspecified)	x	-7.6	-1.4	13.8	x	x
Cn1c(=O)c2c(ncn2CCC(=O)N/N=C/c2cccnc2)n(C)c1=O	0.2	-11.1	-1.6	-2.4	x	x
NC(=O)c1sc(=S)n(-c2ccc(Br)cc2)c1N	-4.4	-6.1	-23.2	6.0	x	x
